These results are taken from PubChem BioAssay (NCI).

Structures are written as SMILES. About 83,000 compounds went through this panel and 20% of them were active in at least one assay; those are over-represented in the sample as a whole.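 48-hour exposure, single concentration, 96-well plates; percent growth endpoint where 0 means no net growth. Active: below 10.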 A number with no mark means an inactive call. Active and inactive are the calls of the source.

This assay concerns A549/ATCC NSCLC. Briefly: NCI-60 one-dose screen, 48 h (100 = growth as untreated, 0 = no growth, -100 = all killed). The note with it: 10 µM.
Turning to `COc1cccc(-c2ccnc(/N=C(\N)Nc3ccc(S(=O)(=O)Nc4nc(C)cc(C)n4)cc3)n2)c1`, the growth was 102%.

Regarding `O/N=C(\CSc1nnc(-c2c[nH]c3ccccc23)n1-c1ccccc1)c1ccc(Cl)cc1`, the growth was 21.5%.

On to `COC(=O)c1c(C(=O)OC)c2n(c1C)[C@@H]([C@@H](C)[C@H]1CC[C@H]3[C@@H]4CCC5=CC(=O)CC[C@]5(C)[C@H]4CC[C@]13C)SC2`, for which the growth is 37.1%.

For the compound `Cc1ccc(-c2cc(C(=O)N=Nc3c(O)[nH]c4ccc(Br)cc34)c3ccccc3n2)cc1`, the growth is 85.8%.

In the case of `COc1ccc(-c2c(N)c(=O)n(C)c3ccccc23)cc1`, the growth was 92.1%.

In the case of `O=c1cc(-c2ccccc2)oc2cc(OCCCNCc3ccccc3)cc(O)c12`, the growth was 26.2%.

As for `COc1cccc2nc(Nc3cccc(NC(=O)c4ccc(CN5CCCN(C)CC5)c(C(F)(F)F)c4)c3)ccc12`, the growth is -75.6% (active).

For `COc1ccc(-c2cc(-c3cc(C(=O)c4ccc(Br)cc4)n4ccc(C)cc34)nc(N)c2C#N)cc1`, the growth was 93.2%.

As for `O=C1CCC(N2Cc3c(NCc4ccc(-c5ccccc5)cc4)cccc3C2=O)C(=O)N1` (configuration not stated), the growth is 71.6%.

For `COc1ccc(CN2[C@@H](C(=O)NCc3ccc(C(=O)NO)cc3)Cc3c([nH]c4ccccc34)[C@@H]2C2CC2)cc1`, the growth was 40.3%.

With `CCOC(=O)c1c(CSc2ccccc2)n(C)c2cc(CN(C)C)c(O)c(CN(C)C)c12`, the growth was 49.6%.

As to `CCOC(=O)CNC(=O)CN(Cc1ccccc1)C(=O)[C@@]1(C)CCC[C@]2(C)[C@H]3C[C@H]4C(C(C)C)=C[C@]3(CC[C@H]21)[C@@H]1C(=O)OC(=O)[C@@H]14`, the growth was 53.9%.

Consider `CC(=O)Nc1ccc(-c2cn(-c3cccc(C(=O)Nc4cc(C(F)(F)F)cc(C(F)(F)F)c4)c3)nn2)cn1`, for which the growth is -26.1% (active).

Take `NS(=O)(=O)c1ccc(N=Nc2c(O)n(CC(=O)Nc3ccccc3Br)c3ccccc23)cc1`: the growth is 19.8%.

With `N#Cc1c(Cl)nc(SCc2ccc(F)cc2)nc1-c1ccc(F)cc1`, the growth is 91.6%.

Turning to `CN(C)c1ccc(/C=C/C(=O)c2ccc(NC(=O)CN3C(=O)NC(C)(c4ccccc4)C3=O)cc2)cc1` (configuration not stated), the growth is 56.5%.

Regarding `Cc1cc(C)nc(NS(=O)(=O)c2ccc(N/C(N)=N/c3nccc(-c4cccs4)n3)cc2)n1`, the growth was 99.7%.

Turning to `COc1ccc(/C=C/C(=O)c2ccc(N3CCN(C)CC3)cc2)c(C(F)(F)F)c1`, the growth is 48.4%.

On to `Clc1ccc(/C=N/Nc2ncnc3sc4c(c23)CCN(Cc2ccccc2)C4)cc1`, for which the growth was -53.2% (active).

For the compound `COc1cccc(/C=N/NC(=O)c2ccc3nc(-c4ccc(Cl)cc4)[nH]c3c2)c1O`, the growth is -76.8% (active).

As for `COc1ccc(-c2nc(S(=O)(=O)c3ccc(C)cc3)c(S(=O)(=O)CC(=O)N(C)Cc3ccccc3)o2)cc1`, the growth is 84.9%.

For `CC1=C2C(=C[C@@](C)(CO)[C@@H]2O)/C(=N\N)[C@](C)(O)C12CC2`, the growth was 5.73% (active).

For `CC(=O)c1ccc(Nc2nc(SC(C)C)nc(-c3ccccc3)c2C#N)cc1`, the growth is 57.3%.

With `CCN1CCN(Cc2ccc(NC(=O)c3cccc(-n4cc(-c5ccc(NC(C)=O)nc5)nn4)c3)cc2C(F)(F)F)CC1`, the growth was 96.4%.

In the case of `CC(C)c1ccc(C(=O)Nc2sc3c(c2C(N)=O)CCC(=O)C3=O)cc1`, the growth was 99.4%.

`COc1cc(C2CC(c3ccc(C)cc3)=Nc3c(N)nc(N)nc3N2)ccc1Oc1nc(Nc2ccc(F)cc2)nc(N(C)C)n1` (configuration not stated): the growth was 88.1%.

In the case of `O=c1c2ccccc2nc(COc2ccccc2)n1/N=C/c1ccc(N2CCCC2)cc1`, the growth was 92.2%.

In the case of `CCN1CCN(c2ccc(NC(=O)Nc3ccc4c(c3F)CCN4c3ccnc(C(=O)NC)c3)cc2C(F)(F)F)CC1`, the growth is -81.4% (active).

In the case of `O=c1[nH]c2ccccc2cc1CSc1ccc(Nc2nccc(-c3ccc4ccccc4c3)n2)cc1`, the growth is 22.4%.

Consider `O=C(CNc1nc(-c2ccccc2)cs1)Nc1cccc(Cl)c1`, for which the growth was 38.7%.

Turning to `O=c1[nH]c2ccccc2cc1CSc1ccc(Nc2nccc(-c3ccc(Cl)cc3)n2)cc1`, the growth was -39.7% (active).

Regarding `O=C1Nc2cc(-c3ccc(NC(=O)c4cccc([N+](=O)[O-])c4)cc3)ccc2/C1=C/c1ccc[nH]1`, the growth is 94.5%.

Consider `COc1ccc(-c2ccc(/C=N/NC(=O)c3[nH]c4ccc(Br)cc4c3-c3ccccc3)o2)cc1`, for which the growth was 42.5%.

For the compound `CN1CCN(c2ccc(C(=O)/C=C/c3cc(C(F)(F)F)ccc3Cl)cc2)CC1`, the growth was -78.1% (active).

Turning to `COc1ccc(-c2cc(-c3cc(C(=O)c4ccccc4)n4ccc(C)cc34)nc(N)c2C#N)cc1`, the growth is 79.9%.

Turning to `O=C(Nc1ccc(I)cc1)Nc1nc2ccc([N+](=O)[O-])cc2s1`, the growth is -91.6% (active).

For `CCCCCCCCCCCCCCCCCCCC(=O)NCCc1c[nH]c2ccc(O)cc12`, the growth was 90.8%.
